# Article PMC8384837, “Expanding the binding specificity for RNA recognition by a PUF domain”
# Residue numbers refer to the chain shown, from its start.
# Assays:
# Assay in all cases: yeast three-hybrid, YBZ-1, SC-Leu-His + 0.5 mM 3-AT, 4 days
# Details in all cases: tags: N-Gal4 AD-HA kept; label: inside an RPR1-promoter hybrid RNA with tandem MS2 sites; ssRNA
# PUM1 PUF domain R2-VWW = PUM1 PUF domain R2-VWW (Homo sapiens, UniProt Q14671 828-1176, N899V;Y900W;Q903W)
# Method in brief: (§1)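 Pumilio-1 PUF domain libraries, randomized (NNK) at the three base-contacting residues of each repeat, were co-expressed with matching RNA elements from a centromeric plasmid in strain YBZ-1 (LexA–MS2 coat fusion, HIS3 reporter). Transformants were plated on SC-Leu (input) and SC-Leu-His + 0.5 mM 3-AT (selection) for four days, and repeat regions were PCR-amplified and Illumina-sequenced. The interaction score is the log2 change in variant frequency from input to selection, with pseudocount 1 where absent.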
# PUM1 PUF domain R2-FWW = PUM1 PUF domain R2-FWW (Homo sapiens, UniProt Q14671 828-1176, N899F;Y900W;Q903W)
# Method in brief: as §1
# PUM1 PUF domain R1-QCR = PUM1 PUF domain R1-QCR (Homo sapiens, UniProt Q14671 828-1176, S863Q;R864C;Q867R)
# Method in brief: as §1
# PUM1 PUF domain R7-RRN = PUM1 PUF domain R7-RRN (Homo sapiens, UniProt Q14671 828-1176, S1079R;N1080R;E1083N)
# Method in brief: as §1
# PUM1 PUF domain R1-SYK = PUM1 PUF domain R1-SYK (Homo sapiens, UniProt Q14671 828-1176, R864Y;Q867K)
# Method in brief: as §1
# PUM1 PUF domain R6-HWW = molecular target: T1, PUM1 PUF domain R6-HWW (Homo sapiens, UniProt Q14671 828-1176, N1043H;Y1044W;Q1047W)
# T1 sequence: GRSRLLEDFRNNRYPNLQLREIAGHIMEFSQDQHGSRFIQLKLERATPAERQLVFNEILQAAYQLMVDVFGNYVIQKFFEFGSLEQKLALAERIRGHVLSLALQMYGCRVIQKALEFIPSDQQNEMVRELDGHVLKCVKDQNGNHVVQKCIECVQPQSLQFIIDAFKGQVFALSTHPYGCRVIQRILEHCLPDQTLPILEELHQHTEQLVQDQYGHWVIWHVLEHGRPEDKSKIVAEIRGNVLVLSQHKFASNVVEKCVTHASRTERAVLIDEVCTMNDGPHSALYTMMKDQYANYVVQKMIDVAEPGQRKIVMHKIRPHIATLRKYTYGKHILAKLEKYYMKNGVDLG
# Method in brief: as §1
# PUM1 PUF domain R6-NWL = molecular target: T2, PUM1 PUF domain R6-NWL (Homo sapiens, UniProt Q14671 828-1176, Y1044W;Q1047L)
# T2 sequence: T1 sequence with H216N, W220L
# Method in brief: as §1
# PUM1 PUF domain R3-GPR = PUM1 PUF domain R3-GPR (Homo sapiens, UniProt Q14671 828-1176, C935G;R936P;Q939R)
# Sequence of PUM1 PUF domain R3-GPR (Q14671 828-1176 C935G/R936P/Q939R): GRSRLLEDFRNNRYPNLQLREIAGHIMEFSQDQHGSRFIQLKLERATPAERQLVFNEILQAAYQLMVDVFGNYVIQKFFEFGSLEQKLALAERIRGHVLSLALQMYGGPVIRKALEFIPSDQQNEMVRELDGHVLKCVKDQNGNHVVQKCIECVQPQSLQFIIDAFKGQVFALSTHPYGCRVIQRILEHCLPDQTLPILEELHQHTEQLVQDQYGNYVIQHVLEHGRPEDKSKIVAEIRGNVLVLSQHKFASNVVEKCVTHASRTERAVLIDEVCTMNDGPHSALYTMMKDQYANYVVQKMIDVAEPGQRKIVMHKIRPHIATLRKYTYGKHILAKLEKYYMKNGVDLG
# Method in brief: as §1
# PUM1 PUF domain R3-IWG = PUM1 PUF domain R3-IWG (Homo sapiens, UniProt Q14671 828-1176, C935I;R936W;Q939G)
# Sequence of PUM1 PUF domain R3-IWG (Q14671 828-1176 C935I/R936W/Q939G): as the sequence (Q14671 828-1176 C935G/R936P/Q939R) above, with G108I, P109W, R112G counted along it
# Method in brief: as §1
# PUM1 PUF domain R5-RQN = PUM1 PUF domain R5-RQN (Homo sapiens, UniProt Q14671 828-1176, C1007R;R1008Q;Q1011N)
# Method in brief: as §1
sequence,measurement,setting,value
GGCUAGAACUAGUGGAUCCCCCGGCGCCCGGCGGCUCGAGCCCGGGUAAGUGUAAAAAGUCUGCAUGCCGCCGGGCGCCAUGCCUGCAGGUCGACUCUAGAAAACAUG,binding signal,PUM1 PUF domain R2-VWW,2.5 log2 enrichment (interaction score)
same,binding signal,PUM1 PUF domain R2-FWW,4.3 log2 enrichment (interaction score)
GGCUAGAACUAGUGGAUCCCCCGGCGCCCGGCGGCUCGAGCCCGGGUAAGUGUAAAUUGUCUGCAUGCCGCCGGGCGCCAUGCCUGCAGGUCGACUCUAGAAAACAUG,binding signal,PUM1 PUF domain R1-QCR,1.4 log2 enrichment (interaction score)
GGCUAGAACUAGUGGAUCCCCCGGCGCCCGGCGGCUCGAGCCCGGGUAAGUUUAAAUAGUCUGCAUGCCGCCGGGCGCCAUGCCUGCAGGUCGACUCUAGAAAACAUG,binding signal,PUM1 PUF domain R7-RRN,4.89 log2 enrichment (interaction score)
GGCUAGAACUAGUGGAUCCCCCGGCGCCCGGCGGCUCGAGCCCGGGUAAGUGUAAAUCGUCUGCAUGCCGCCGGGCGCCAUGCCUGCAGGUCGACUCUAGAAAACAUG,binding signal,PUM1 PUF domain R1-QCR,2.48 log2 enrichment (interaction score)
same,binding signal,PUM1 PUF domain R1-SYK,2.72 log2 enrichment (interaction score)
GGCUAGAACUAGUGGAUCCCCCGGCGCCCGGCGGCUCGAGCCCGGGUAAGUGUAAAUAGUCUGCAUGCCGCCGGGCGCCAUGCCUGCAGGUCGACUCUAGAAAACAUG,binding signal,PUM1 PUF domain R6-HWW,4.93 log2 enrichment (interaction score)
same,binding signal,PUM1 PUF domain R6-NWL,5.32 log2 enrichment (interaction score)
same,binding signal,PUM1 PUF domain R3-GPR,0.81 log2 enrichment (interaction score)
same,binding signal,PUM1 PUF domain R3-IWG,5.45 log2 enrichment (interaction score)
GGCUAGAACUAGUGGAUCCCCCGGCGCCCGGCGGCUCGAGCCCGGGUAAGUGUAAUUAGUCUGCAUGCCGCCGGGCGCCAUGCCUGCAGGUCGACUCUAGAAAACAUG,binding signal,PUM1 PUF domain R3-GPR,3.57 log2 enrichment (interaction score)
same,binding signal,PUM1 PUF domain R3-IWG,3.86 log2 enrichment (interaction score)
GGCUAGAACUAGUGGAUCCCCCGGCGCCCGGCGGCUCGAGCCCGGGUAAGUGUCAAUAGUCUGCAUGCCGCCGGGCGCCAUGCCUGCAGGUCGACUCUAGAAAACAUG,binding signal,PUM1 PUF domain R5-RQN,4.58 log2 enrichment (interaction score)
GGCUAGAACUAGUGGAUCCCCCGGCGCCCGGCGGCUCGAGCCCGGGUAAGUCUAAAUAGUCUGCAUGCCGCCGGGCGCCAUGCCUGCAGGUCGACUCUAGAAAACAUG,binding signal,PUM1 PUF domain R7-RRN,3.94 log2 enrichment (interaction score)
GGCUAGAACUAGUGGAUCCCCCGGCGCCCGGCGGCUCGAGCCCGGGUAAGUGUGAAUAGUCUGCAUGCCGCCGGGCGCCAUGCCUGCAGGUCGACUCUAGAAAACAUG,binding signal,PUM1 PUF domain R5-RQN,1.54 log2 enrichment (interaction score)
GGCUAGAACUAGUGGAUCCCCCGGCGCCCGGCGGCUCGAGCCCGGGUAAGUGUAACUAGUCUGCAUGCCGCCGGGCGCCAUGCCUGCAGGUCGACUCUAGAAAACAUG,binding signal,PUM1 PUF domain R3-GPR,1.8 log2 enrichment (interaction score)
GGCUAGAACUAGUGGAUCCCCCGGCGCCCGGCGGCUCGAGCCCGGGUAAGUGAAAAUAGUCUGCAUGCCGCCGGGCGCCAUGCCUGCAGGUCGACUCUAGAAAACAUG,binding signal,PUM1 PUF domain R6-NWL,2.34 log2 enrichment (interaction score)
GGCUAGAACUAGUGGAUCCCCCGGCGCCCGGCGGCUCGAGCCCGGGUAAGUGUAAGUAGUCUGCAUGCCGCCGGGCGCCAUGCCUGCAGGUCGACUCUAGAAAACAUG,binding signal,PUM1 PUF domain R3-GPR,1.82 log2 enrichment (interaction score)
same,binding signal,PUM1 PUF domain R3-IWG,5.3 log2 enrichment (interaction score)
